Test results taken from paper PMC12136788.
The full ranking holds about 24,000 sequences; the median of “enrichment r” is about 0.99, and the highest 2% start at about 3.7. This excerpt belongs to a sample that is enriched for the highest values.

T1: UNK ZnF1-3 (human, UniProt Q9C0B0 31-174)
T1 sequence: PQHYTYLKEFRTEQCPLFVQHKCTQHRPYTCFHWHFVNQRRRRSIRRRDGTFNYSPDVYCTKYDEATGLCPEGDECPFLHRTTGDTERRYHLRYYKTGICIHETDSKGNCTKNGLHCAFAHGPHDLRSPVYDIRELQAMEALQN

B1: chr5:61651017:61651018:+_ENSG00000068796_ENST00000381103|hu_hu|FALSE|FALSE (ssRNA)
RNA: GGGAGUUCUACAGUCCGACGAUCCCUAUGUUCAUCAAUAGGAUCUGCUGUUGUUAAUGGUCUAUAAUCCAAACUUCCUCUAAAGUCUCUGAUCAUACACAUAAUUUCAUAAUUUGGGUUUGUAGCAUCAACGUCCUGGGCUCUCAACAGAGGAUUGAGCAUCA
B2: chrX:131339380:131339381:-_ENSMUSG00000033436_ENSMUST00000035559|mus_hu|FALSE|FALSE (ssRNA)
RNA: GGGAGUUCUACAGUCCGACGAUCACUGAGAAGUUUCUUCAACAUAUCUGGAUUUUCAGCAAAAUUCGAAAGGAUUUUCAAAAUCUCAACCUUGAUUUUUCCACCUCCCUGAGAUAGCAAACGGAAAAAGUUUGCAAUGGAAUUCAACAGAGGAUUGAGCAUCA
B3: chr8:95500983:95500984:-_ENSG00000164944_ENST00000437199|hu_hu|hu_hu_hu_mus_True|58_68 (ssRNA)
RNA: GGGAGUUCUACAGUCCGACGAUCAGAACACAUCUAUCGAGUAAAGGACCGUACAUGACGGCCUCUAACCACUGCCUCCACUAACAACUUUCCUCUCGAGCCUCCACUGCCGCUAUUUGUACUAGCCCAGGACGGUCCCAGGCCCAACAGAGGAUUGAGCAUCA
B4: 37721237_37722996_1653_CDS_ENSG00000082068_ENST00000265107|human|control|control (ssRNA)
RNA: GGGAGUUCUACAGUCCGACGAUCUGCCUUCCGCUGGGUUUUAACCACACAUAAUUUUGCUCCCCUCUGACUCUUGUUGGGGUCGUAAUAGACUUUAGCCAAUCCAUUUCCAGUUCCAACCAUGAUCUGGUUCAGCUUUGGAUGCAACAGAGGAUUGAGCAUCA
B5: 55795476_55800851_1969_CDS_ENSG00000138041_ENST00000407823|human|control|control (ssRNA)
RNA: GGGAGUUCUACAGUCCGACGAUCCCGCCUCAUAAAGCGAAGGGCACACAAGGCCAGAAAAGUGUGCUUUGAAUUCAUCAAGACCAAGACUCUUCUUAGCAAGUCCUUGUUCAUAAUAUAGUUUUUUAUGUGAUAUGUGUGAUGCAACAGAGGAUUGAGCAUCA
B6: chr19:8913615:8913616:-_ENSMUSG00000071658_ENSMUST00000096259|mus_hu|mus_mus_mus_hu_False|1_98 (ssRNA)
RNA: GGGAGUUCUACAGUCCGACGAUCAGGGUACCAAAACACCCUGCCUCAAAUGGGUGCCCCACCCAGUAGGGAGUUGCAGCUGAAAGUAUCUGAUGCAGAAGCAGUGACUAUACGAAAGGAGGCCCCUGGGGAGGGCCCGAGAUCCAACAGAGGAUUGAGCAUCA
B7: 69202206_69203042_311_CDS_ENSG00000135679_ENST00000462284|human|control|control (ssRNA)
RNA: GGGAGUUCUACAGUCCGACGAUCUGAGGUGGUUACAGCACCAUCAGUAGGUACAGACAUGUUGGUAUUGCACAUUUGCCUGCUCCUCACCAUCCGGGGUUUUCGCGCUUGGAGUCGGGGGUCCCUCAAGACUCCCCAGUUUCCCAACAGAGGAUUGAGCAUCA
B8: 116785305_116785425_2892_3pUTR_ENSMUSG00000055531_ENSMUST00000069168|mouse|control|control (ssRNA)
RNA: GGGAGUUCUACAGUCCGACGAUCAAAAAAUGAAAGAAAGGAAAAAAAAAGAAAAAAAAAUCAGCUGAUUAACUCUAAUCAAGCAUAGAUCAACAAGGUUACAGGAAUACACACACAAUUCCUUGAGCCAUGAAGACAGUGUAACAACAGAGGAUUGAGCAUCA
B9: chr1:100327937:100327938:+_ENSG00000162688_ENST00000361915|hu_hu|motif|central (ssRNA)
RNA: GGGAGUUCUACAGUCCGACGAUCUUCUUUUGCAACCCUAAGUCUGCUUUCCCAUUCAUCAAAAGGUCCCAAACACUUAGCGGAAAAUGUCUGAAGAGUAACACAGUCCAAGGGUAGCACAUGAUUAUCAGCACCAACACGUAACAACAGAGGAUUGAGCAUCA
B10: chr14:31337589:31337590:+_ENSMUSG00000021962_ENSMUST00000022535|mus_mus|motif|central (ssRNA)
RNA: GGGAGUUCUACAGUCCGACGAUCAAUGACCUGUAUCAUAGAAACGAAGACACUUUUCAUUCAAAGAAUAUCUCAAAAUUACGGUUGCUGAAAUAAUCAAAUUCUACAUUAAAAUAUUACCAAACACCAUUACAUGCCAUAAAACAACAGAGGAUUGAGCAUCA
B11: chr1:38489359:38489360:+_ENSG00000183520_ENST00000537711|hu_mus|FALSE|FALSE (ssRNA)
RNA: GGGAGUUCUACAGUCCGACGAUCAGUCAUGAUUACAAAACAGGAAGACCAAGCCAUUUGAAUUAAUAAAAUCUGAAGUUAUUACAAAAGACAGGAGGAAAAGAUAAUAAUUCUUUUCGAUACAGAAUGCUGAGGCUUAAUUUUCAACAGAGGAUUGAGCAUCA
B12: chr1:58468927:58468928:-_ENSMUSG00000026034_ENSMUST00000148330|mus_mus|mus_mus_mus_hu_False|38_108 (ssRNA)
RNA: GGGAGUUCUACAGUCCGACGAUCAAUCUAUAAUUACGAUGUUCAUUACCUUAGCUAUGUACUUAAUGAACCAAAUUACCCAAACAAAAUAAACAUGUUUACAAAUUAAUGUUAAGAAUUUACAAAGCUGUACAAAAUAACUUACAACAGAGGAUUGAGCAUCA
B13: 67235911_67236031_3360_3pUTR_ENSMUSG00000036371_ENSMUST00000042990|mouse|control|control (ssRNA)
RNA: GGGAGUUCUACAGUCCGACGAUCAACAUUCAAAAAUCUUAAACAAGAAUUAUCUUACGAUAAUGAAAAAGGGAAACCAAGAAACAUAUAAAGGGGUUCCCACUUGAUUGCUUUUAUCUUUUAGGAAAUGAGCAUGAAAAUAAACAACAGAGGAUUGAGCAUCA
B14: chr4:40680069:40680070:+_ENSMUSG00000028410_ENSMUST00000030118|mus_hu|motif|central (ssRNA)
RNA: GGGAGUUCUACAGUCCGACGAUCAAAAUCAGAGCUUUUAUAUUUGCGUUUAUUCUUCAUUUAACUUUUUAAAACACGGCGGUAGUUUAUUAAAACAAAAACAAGAGCAAGUAGUGAGCAUAUUAUGAUUACAGUCCUUCACUCCAACAGAGGAUUGAGCAUCA
B15: chr5:122939345:122939346:-_ENSMUSG00000029467_ENSMUST00000031423|mus_mus|FALSE|FALSE (ssRNA)
RNA: GGGAGUUCUACAGUCCGACGAUCCUUUCUGUCCUGUCGAUACACUUUGCCCAUUUCAGGCUCAUAUUCCUUAAGAGCUUCUAUUGCAUUUUCAGCAUUUCUUUCCUGCCACACACCCACGAUUGCAUUGGCUACCAAGAUAAGCAACAGAGGAUUGAGCAUCA
B16: chr3:41281487:41281488:+_ENSG00000168036_ENST00000349496|hu_hu|motif|central (ssRNA)
RNA: GGGAGUUCUACAGUCCGACGAUCCUACGAGAGACUUAAAAAACAGUUACUGCAAAAAAAAAAAAAAAAAAAAAAAAAGAGCGGCUUCAAAGCAAGCAAAGUCAGUACCAUUACAGAUAUUCUUAAAAAAAAAAAAAAAAAAAUCAACAGAGGAUUGAGCAUCA
B17: 97946324_97946444_1485_ncRNA_ENSMUSG00000021666_ENSMUST00000159321|mouse|control|control (ssRNA)
RNA: GGGAGUUCUACAGUCCGACGAUCUGAUUCUGAAAUCAUGUAAAUUAAGAUUUGUUAGGCUGUUUUUUUUUUAAAUAAACCAUCUUUUUAUUGAUUGAAUCUUUCUAUCCCUGAAUCAAACACUGAAUCUUUUAUGUGAGCAGCCAACAGAGGAUUGAGCAUCA
B18: chr1:130270616:130270617:-_ENSMUSG00000026356_ENSMUST00000027602|mus_hu|FALSE|FALSE (ssRNA)
RNA: GGGAGUUCUACAGUCCGACGAUCGUAAUGGUAAUUAAAAGCCAUUUCAAUGUCCAAACCAACAAACUCAGUUAGAUGUCUAUGGGUAUUAGAGUCUUCCGCUCUGAAUACUGGUCCAAUAGAGAAAACCUUCUCAAAAUCAGCCAACAGAGGAUUGAGCAUCA
B19: chr1:135503150:135503151:-_ENSMUSG00000090553_ENSMUST00000166915|mus_hu|motif|central (ssRNA)
RNA: GGGAGUUCUACAGUCCGACGAUCUUCUGCAUCAUCUAAUACAAGGUUCAUAUACUCAUCAAAACCAAUGAUACAGCCUUCGGUCCGCAUAUUCACUUGCUCAUAGAGCCACACCUGAAUCCGCGAUCUCUGAAAUAAUCAUAACAACAGAGGAUUGAGCAUCA
B20: chr7:40134317:40134318:+_ENSG00000065883_ENST00000340829|hu_mus|FALSE|FALSE (ssRNA)
RNA: GGGAGUUCUACAGUCCGACGAUCGGAAGGGUCAUUGCUGUUUGUGAGGACUGUGAUAGGACCAUGGCUAUAUUCAAAUCUAUGGUCCUUGUCUCCACUAAACAACAUGGGACCAGCAUUGAGGUAAAUGUCUCCAUAUCCAGCCAACAGAGGAUUGAGCAUCA
B21: chr11:61557309:61557310:-_ENSG00000134825_ENST00000537328|hu_mus|FALSE|FALSE (ssRNA)
RNA: GGGAGUUCUACAGUCCGACGAUCGAUGCCAACCCAGAGCAGGAGGAAGAGGACUCCAAAGCCCAUGAAGAGUGAGGCCACCAAGGAGAUGAGGAGCUCUUUGUAAAUAUCGCGUGUGUACUUGGUAGAGGUGACCUCGUAAACCAACAGAGGAUUGAGCAUCA
B22: chr17:60744165:60744166:+_ENSG00000011028_ENST00000303375|hu_mus|FALSE|FALSE (ssRNA)
RNA: GGGAGUUCUACAGUCCGACGAUCGUUGAGGUACUUGAGGGGUGAGUUGUCUGACCACUGCCAGCCUCCACUGGUAUCCAGGUCAUUAAGGCCAAUCCAUAGCGUGGAGCUGUAGCCCGUGAGGAGCCCGUUGAUGUAGGUCUGCAACAGAGGAUUGAGCAUCA

Target: T1, UNK ZnF1-3
Assay: nsRBNS (natural sequence RNA bind-n-seq); RBNS binding buffer (assumed for nsRBNS): 25 mM Tris pH 7.5, 150 mM KCl, 3 mM MgCl2, 0.01% Triton X-100, 500 ug/ml BSA, 20 U/ml SUPERase-In, 4 C; UNK is unkempt and MSI1 is Musashi-1; names of the RNAs are library labels; protein concentration not given here; high values mean tight binding

Row | Binder | binding signal [enrichment R]
1 | B1 | 1.64
2 | B2 | 0.897
3 | B3 | 1.3
4 | B4 | 0.501
5 | B5 | 2.04
6 | B6 | 1.7
7 | B7 | 0.532
8 | B8 | 4.36
9 | B9 | 1.32
10 | B10 | 0.998
11 | B11 | 8.05
12 | B12 | 0.436
13 | B13 | 5.78
14 | B14 | 1.05
15 | B15 | 0.9
16 | B16 | 8.09
17 | B17 | 0.66
18 | B18 | 0.771
19 | B19 | 1.18
20 | B20 | 0.887
21 | B21 | 2.5
22 | B22 | 1.03
